# ALDH1A1 inh = ALDH1A1 (human) enzyme inhibition | P00352 | Potency, µM (highest dose often 75.3 µM), for the others: at the top dose activity, negative = inhibition, usual class: inhibitors | Purified ALDH1A1, NADH fluorescence, propionaldehyde substrate | actives 7.3% (n = 220,000) | AID 1030;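 further: potency means the concentration at half of the fitted maximal effect; plate controls were no enzyme wells and a reference inhibitor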
# ALOX12 inhib = inhibitors of human 12-lipoxygenase (ALOX12) | P18054 | AID 1452 | actives 0.12% (n = 150,000) | Potency, µM (doses to about 57.1 µM), for the others: at the highest dose activity change, negative = inhibition, hits mostly inhibitors | purified 12-hLO, xylenol orange hydroperoxide absorbance; active means well fitted inhibition curve with a large enough effect; inconclusive means small, poorly fitted or top-dose-only effect; further: potency means the concentration at half of the fitted maximal effect; nearly all actives have a fitted effect of over 55% in size
# Target sequence (P18054 whole entry, looked up): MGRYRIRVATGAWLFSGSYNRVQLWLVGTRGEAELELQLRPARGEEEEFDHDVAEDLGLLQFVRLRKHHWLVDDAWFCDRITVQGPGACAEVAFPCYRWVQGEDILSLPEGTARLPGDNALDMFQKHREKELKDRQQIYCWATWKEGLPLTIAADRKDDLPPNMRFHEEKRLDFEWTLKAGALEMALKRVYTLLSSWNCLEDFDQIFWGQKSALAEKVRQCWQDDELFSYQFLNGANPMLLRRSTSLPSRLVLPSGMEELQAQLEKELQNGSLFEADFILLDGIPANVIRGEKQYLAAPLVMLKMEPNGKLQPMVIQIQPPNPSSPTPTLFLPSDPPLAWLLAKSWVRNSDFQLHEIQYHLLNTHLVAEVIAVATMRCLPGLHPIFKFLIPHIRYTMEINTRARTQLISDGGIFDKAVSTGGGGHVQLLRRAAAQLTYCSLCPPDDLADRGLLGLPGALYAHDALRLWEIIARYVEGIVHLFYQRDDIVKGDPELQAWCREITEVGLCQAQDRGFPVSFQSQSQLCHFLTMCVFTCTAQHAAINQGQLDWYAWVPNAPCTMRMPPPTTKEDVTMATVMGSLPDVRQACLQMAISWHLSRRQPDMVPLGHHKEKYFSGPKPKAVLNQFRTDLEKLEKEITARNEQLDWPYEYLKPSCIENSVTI
#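 Lipoxygenase turnover measured by absorbance at 573 and 405 nm after Fe-XO development. Human 12hLO 150 nM, arachidonate 40 uM, pH 7.0 Hepes buffer with detergent; 15 min compound preincubation, 30 min reaction.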
# HPGD block = blocks human HPGD enzyme activity. purified HPGD, NADH fluorescence kinetic, PGE2 substrate. Potency, µM, for inactives: top-dose activity change, negative = inhibition, most hits filed as inhibitors. actives 4.3% (n = 150,000); further: potency means the concentration at half of the fitted maximal effect
#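 20 nM HPGD preincubated 15 min at room temperature with compound in 50 mM Tris-HCl pH 8, 0.01% Tween 20. Started with 1 mM NAD+ and 30 uM prostaglandin E2; NADH fluorescence (360/450 nm) read 5 times over 30-s intervals, last minus first.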
# LMNA splice mod = LMNA splicing modulation | HeLa LMNA splicing GFP/RFP minigene ratio, 48 h | Potency, µM (top dose mostly 46.1 µM), for inactives: at the top dose ratio change, negative = inhibition, actives largely listed as inhibitors | actives 0.01% (n = 200,000); active means well fitted inhibition curve with a large enough effect in the signal ratio, with a control signal flat, not every such curve was filed as active; inconclusive means small, poorly fitted or top-dose-only effect, or effect the other way, or a change in a side signal; the % refers to the signal ratio; further: potency means the concentration at half of the fitted maximal effect
#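 Read-out is the ratio of GFP to DsRed2 object intensity, acquired by 488 nm laser-scanning cytometry on HeLa lamin A-EGFP minigene reporter cells. Compound incubation 48 hrs at 37 °C in Opti-MEM with 2% FBS; DMSO 0.5% final.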
# PNC inhibitor = perinucleolar compartment assembly inhibition | PC3M PTB-GFP, PNC prevalence imaging, 16 h; active compounds read low | actives 3.1% (n = 140,000) | activity change (PNC), negative = inhibition, % at 10 µM;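 active means readout at or below -70, meaning at least 70% loss of cells showing the perinucleolar compartment, a nuclear body marking cancer cells; inconclusive means readout between -30 and a set limit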;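 further: plate controls were DMSO wells for no effect and camptothecin positive control wells for full effect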
#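 Read-out is percentage of cells bearing a perinucleolar compartment, from automated 20x imaging of fixed, Hoechst-stained PC3M PTB-GFP cells. Cells were seeded 4 h, then exposed 16 h to compound (23 nl of library stock) in duplicate plates.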
# * = called active by the depositor; ? = inconclusive; . = no result given; [ ] = another dose, or the depositor's remark. A selection: hits, their analogues and other compounds. The true share with any hit is near 10%. Unless noted, the call rests on the fitted dose curve; in most records, active means well fitted inhibition curve with a large enough effect (not every such curve was filed as active); inconclusive means small, poorly fitted or top-dose-only effect, or another doubt; inactive means no such curve, though single readings can be large or run the other way. Unless noted, on the % scale 0 is the no-effect control and ±100 the full control effect.
SMILES,ALDH1A1 inh,ALOX12 inhib,HPGD block,LMNA splice mod,PNC inhibitor
COc1ccc(CNC(=O)CCc2c(C)nn(-c3ccc(N4CCCCC4)nn3)c2C)cc1,.,.,.,4.9%[46 µM],.
O=C(c1ccco1)N1CCC[C@@]2(CCN(c3ncccn3)C2)C1,?,2.2%,-18.4%,.,.
CCCN1CCC(=NNc2ccc(C(=O)O)cc2)CC1,25.1µM*,.,.,.,.
CCNC(=S)N1CCN(Cc2ccccc2)CC1,15.8µM*,.,.,7.9%[46 µM],.
Cc1c(C(=O)c2ccc(N(C)C)cc2)c2ccccn2c1CCC#N,15.8µM*,.,.,-6.2%[46 µM],.
O=C(CSc1ccccc1Cl)c1ccco1,-4.1%,-14.7%,-20.1%,2.2%,-18.9
CC1CCCCN1C(=O)CSc1nnc(Cc2ccccc2)n1C (configuration not stated),1.4%,-2.1%,-14.3%,-3.3%,-100.0*
CSc1c(CC(=O)Nc2ccccc2C(F)(F)F)n(Cc2ccccc2)c2ccccc12,0.1%,0.4%,-7.2%,12.0%,-106.5*
COc1ccc(NC(=O)Nc2sc(=S)n(C)c2C)cc1,15.8µM*,.,.,.,.
NNC(=O)c1ccc(Cn2cc(Br)cn2)cc1,5.62µM*,4.1%,-6.0%,?,-113.8*
Cc1cc(C)cc(N(CC(=O)NCC2CCCO2)C(=O)CCC(=O)Nc2cc(C)on2)c1 (configuration not stated),0.6%,-0.6%,-3.7%,-3.2%,-82.1*
Cc1cc(C)c(NC(=O)COCc2cc(-c3cccs3)on2)c(C)c1,.,.,.,5.6%[46 µM],.
O=C(N/N=C/c1ccc(O)cc1)c1nc(-c2ccccc2)n(-c2ccccc2)n1,2.1%,-3.3%,-6.0%,15.5%,-100.1*
CN(C)c1ccc(C(=S)N2CCN(Cc3ccccc3)CC2)cc1,31.6µM*,.,.,.,.
CC1(C)CC(CCN(Cc2ccccc2)C(=O)c2ccco2)(c2ccccc2)CCO1 (configuration not stated),25.1µM*,-10.1%,-12.0%,?,-10.7
CS(=O)(=O)Nc1cccc(-c2nc(Nc3ccncc3)c3ccccc3n2)c1,4.8%,.,.,?,.
COc1ccccc1OCC(=O)c1[nH]c(C)c(C(C)=O)c1C,0.6%,-9.1%,-9.1%,5.6%,22.0
CCC(C)NC(=O)CCCN1C(=O)CCn2nc(-c3cccn3C)cc21 (configuration not stated),.,.,.,7.7%[46 µM],.
CC(=O)c1cccc(NC(=O)CN(C)Cc2ccc(OC(F)F)cc2)c1,11.2µM*,.,.,.,.
CCCCNC(=S)N/N=C/c1ccc(OCC(=O)Nc2c(C)cc(C)cc2C)c(OC)c1,-0.9%,-5.1%,-24.4%,-9.0%,-81.9*
CC(=O)/C(CN1CCCCC1)=N\O,3.55µM*,-5.2%,-6.7%,0.4%,?
CO[C@]1(NC(=O)[C@H](C(=O)O)c2ccc(O)cc2)C(=O)N2C(C(=O)O)=C(CSc3nnnn3C)CO[C@H]21,-4.5%[20.9 µM],-2.7%[25.6 µM],-7.4%,?,.
COc1ccc(/C=C2\NC(=S)N(CC3CCCO3)C2=O)c(OC)c1C (configuration not stated),0.447µM*,-26.0%,-17.4%,3.9%,16.4
O=C1CCSc2ccc(S(=O)(=O)Nc3ccc(Cl)c(C(F)(F)F)c3)cc2N1,.,.,.,-15.8%[46 µM],.
CCNc1ncc2nc(C)c(=O)n(Cc3ccc(F)cc3)c2n1,?,.,.,-6.7%,.
SMILES,ALDH1A1 inh,ALOX12 inhib,HPGD block,LMNA splice mod,PNC inhibitor
Cc1cccc(NC2=C/C(=N/S(=O)(=O)c3cccs3)c3ccccc3C2=O)c1,-1.4%,0.4%,-13.1%,?,-97.0*
O=C(Nc1ccccc1)Nc1ccc(F)c([N+](=O)[O-])c1,-6.4%,0.4%,-10.0%,?,2.1
COc1ccc(C)cc1NS(=O)(=O)c1ccc2c(c1)CCCN2C(C)=O,.,.,.,1.2%[46 µM],.
CNC(=S)N/N=C/c1cn(Cc2ccc(F)cc2)c2ccccc12,28.2µM*,?,-14.6%,?,?
CCN(CC)C[C@@H](O)CN1CCCCc2nc(C)c(C)cc21,7.5%[13.5 µM],.,.,.,.
C=CC(=O)N=c1sc2ccccc2n1-c1ccccc1,0.224µM*,.,.,.,.
COc1ccc(Oc2ncc3nc(-c4cccs4)c(=O)n(Cc4cccc(OC)c4)c3n2)cc1,?,-1.7%,-15.7%,.,.
CN(C)c1ncc([N+](=O)[O-])cc1C(F)(F)F,14.1µM*,.,.,.,.
Cc1ccc(C(=O)N2CCCC(C(=O)c3ccc(Oc4ccccc4)cc3)C2)cn1 (configuration not stated),-9.9%,.,.,?,.
CCO[C@H]1O[C@@H]([C@H](COCc2ccccc2)OCc2ccccc2)[C@@H](OCc2ccccc2)[C@H]1O,-3.5%[20.9 µM],3.1%[25.6 µM],-0.1%,?,.
O=c1oc2ccccc2c2oc3cc(O)c(O)cc3c12,-5.3%,-26.1%,?,.,.
CC1CCN(C(=O)CSc2nnc(CN3CCOCC3)n2-c2ccccc2)CC1,1.26µM*,-7.9%,-11.6%,2.1%,?
O=C(O)c1cc(=O)c2cccc(O)c2[nH]1,-9.7%,-6.3%,-8.5%,.,.
CN(C)Cc1cc(C(C)(C)C)c(O)c(C(C)(C)C)c1,?,-12.8%,-1.9%,?,2.9
Cc1ccc(C(=O)ONc2ccc(N=NC(=O)c3ccccc3O)cc2)cc1,?,2.7%,28.2µM*,9.6%,28.1
O=C1CCSC2(C(=O)N(Cc3ccc(F)cc3)c3ccccc32)N1c1ccc(Cl)cc1 (configuration not stated),.,.,.,40.5%[46 µM],.
Cc1cnc(CNc2ncnc3ccc(-c4ccccc4CN(C)C)cc23)cn1,?,1.5%,?,?,.
O=C(c1ccco1)N1CCN(CC(O)COc2ccc3oc4ccccc4c3c2)CC1 (configuration not stated),-10.1%,-2.8%,-9.2%,?,-92.6*
COc1ccc(/C=N/NC(N)=S)cc1OC(=O)c1ccccc1,-7.6%,-23.9%,25.1µM*,-4.9%,-11.4
Cc1nn(C)c(N)c1[N+](=O)[O-],-2.3%,.,.,-8.0%[46 µM],.
Cc1cccn2c(=O)cc(CSc3nnc(NC(=O)COc4ccccc4)s3)nc12,.,.,.,-10.5%[46 µM],.
CCOC(=O)CNc1cccc(C(F)(F)F)c1,-7.2%,.,.,-5.8%[46 µM],.
Cc1cc(=O)cc(C)n1-c1ccc(O)cc1,2.0%,.,.,-16.6%[46 µM],.
CN(C(=O)COC(=O)c1cc(NS(=O)(=O)c2cc([N+](=O)[O-])ccc2Cl)ccc1O)C1CCCCC1,?,3.0%,-0.2%,?,-95.5*
O=C(N/N=C/C=C/c1ccccc1[N+](=O)[O-])c1cc(-c2cccnc2)nc2ccccc12,14.1µM*,4.3%,-5.2%,?,-83.5*
Cc1ccc(OCC(=O)N2N=C(C(F)(F)F)CC2(O)C(C)(C)C)cc1C (configuration not stated),-2.8%,-8.4%,-5.4%,-2.4%,23.8
COc1c2ccoc2cc2oc(C)cc(=O)c12,-8.4%,-1.7%,?,-3.3%,.
Cc1ccc(OCC(=O)N/N=C\c2cn(Cc3ccccc3)c3ccccc23)cc1C,12.6µM*,1.2%,?,-16.3%,-3.6
CNc1nc(-c2ccc(N(C)C)cc2)nc2ccccc12,-12.4%,-8.6%,?,?,.
CCC(=O)N1c2ccccc2CC1C(=O)NCCc1ccccc1 (configuration not stated),.,.,.,-0.4%[46 µM],.

# Bioassay records: PubChem, National Center for Advancing Translational Sciences (NCATS)
